Molecular target: pT7_6His-AlfaTag-HOXD13 (human, UniProt P35453 263-343)
Test: PADIT-seq
Details: dsDNA, one strand shown

Sequence of pT7_6His-AlfaTag-HOXD13 (P35453 263-343): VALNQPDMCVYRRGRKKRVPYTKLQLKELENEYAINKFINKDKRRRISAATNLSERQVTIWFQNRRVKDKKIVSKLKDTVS

Row | Sequence | binding signal
1 | CTCGAGGATATCAAGATCTGGCCTCGGCGTTCTAAAAGGAACCTCTAGCTAGCCGACTCACTATAGGGATAATCGCCCTGAGCAAAGACC | -0.197 ± 0.0802 log2FC
2 | CTCGAGGATATCAAGATCTGGCCTCGGCGATCCACGCGGAACCTCTAGCTAGCCGACTCACTATAGGGATAATCGCCCTGAGCAAAGACC | -1.01 ± 0.105 log2FC
3 | CTCGAGGATATCAAGATCTGGCCTCGGCCCTTGGGCGGGAACCTCTAGCTAGCCGACTCACTATAGGGATAATCGCCCTGAGCAAAGACC | -0.886 ± 0.123 log2FC
4 | CTCGAGGATATCAAGATCTGGCCTCGGCTCCCTAAAAGGAACCTCTAGCTAGCCGACTCACTATAGGGATAATCGCCCTGAGCAAAGACC | -0.0391 ± 0.141 log2FC
5 | CTCGAGGATATCAAGATCTGGCCTCGGCCCATTAAAAGGAACCTCTAGCTAGCCGACTCACTATAGGGATAATCGCCCTGAGCAAAGACC | 2.92 ± 0.0908 log2FC
6 | CTCGAGGATATCAAGATCTGGCCTCGGCATTTTATTCGGAACCTCTAGCTAGCCGACTCACTATAGGGATAATCGCCCTGAGCAAAGACC | 1.83 ± 0.0742 log2FC
7 | CTCGAGGATATCAAGATCTGGCCTCGGCTTTTTATCCGGAACCTCTAGCTAGCCGACTCACTATAGGGATAATCGCCCTGAGCAAAGACC | 1.15 ± 0.0852 log2FC
8 | CTCGAGGATATCAAGATCTGGCCTCGGCCGCCCAACAGGAACCTCTAGCTAGCCGACTCACTATAGGGATAATCGCCCTGAGCAAAGACC | -0.724 ± 0.117 log2FC
9 | CTCGAGGATATCAAGATCTGGCCTCGGCGTTTTAGGAGGAACCTCTAGCTAGCCGACTCACTATAGGGATAATCGCCCTGAGCAAAGACC | 1.64 ± 0.105 log2FC
10 | CTCGAGGATATCAAGATCTGGCCTCGGCATTTTAGGAGGAACCTCTAGCTAGCCGACTCACTATAGGGATAATCGCCCTGAGCAAAGACC | 1.62 ± 0.0831 log2FC
11 | CTCGAGGATATCAAGATCTGGCCTCGGCGTTTTAAAGGGAACCTCTAGCTAGCCGACTCACTATAGGGATAATCGCCCTGAGCAAAGACC | 2.48 ± 0.082 log2FC
12 | CTCGAGGATATCAAGATCTGGCCTCGGCTAGGTAAAAGGAACCTCTAGCTAGCCGACTCACTATAGGGATAATCGCCCTGAGCAAAGACC | -0.394 ± 0.106 log2FC
13 | CTCGAGGATATCAAGATCTGGCCTCGGCCGCCCAGCGGGAACCTCTAGCTAGCCGACTCACTATAGGGATAATCGCCCTGAGCAAAGACC | -0.602 ± 0.194 log2FC
14 | CTCGAGGATATCAAGATCTGGCCTCGGCGCGCGCGCGGGAACCTCTAGCTAGCCGACTCACTATAGGGATAATCGCCCTGAGCAAAGACC | -1.01 ± 0.148 log2FC
15 | CTCGAGGATATCAAGATCTGGCCTCGGCCTTTTACTCGGAACCTCTAGCTAGCCGACTCACTATAGGGATAATCGCCCTGAGCAAAGACC | 0.504 ± 0.0906 log2FC
16 | CTCGAGGATATCAAGATCTGGCCTCGGCGTAATAAAAGGAACCTCTAGCTAGCCGACTCACTATAGGGATAATCGCCCTGAGCAAAGACC | 2.86 ± 0.0699 log2FC
17 | CTCGAGGATATCAAGATCTGGCCTCGGCTGACCACGCGGAACCTCTAGCTAGCCGACTCACTATAGGGATAATCGCCCTGAGCAAAGACC | -1.02 ± 0.112 log2FC
18 | CTCGAGGATATCAAGATCTGGCCTCGGCTCTCCACGCGGAACCTCTAGCTAGCCGACTCACTATAGGGATAATCGCCCTGAGCAAAGACC | -0.925 ± 0.119 log2FC
19 | CTCGAGGATATCAAGATCTGGCCTCGGCTTTTTAGCTGGAACCTCTAGCTAGCCGACTCACTATAGGGATAATCGCCCTGAGCAAAGACC | -0.298 ± 0.114 log2FC
20 | CTCGAGGATATCAAGATCTGGCCTCGGCGTCGTAAAAGGAACCTCTAGCTAGCCGACTCACTATAGGGATAATCGCCCTGAGCAAAGACC | 2.57 ± 0.0709 log2FC
21 | CTCGAGGATATCAAGATCTGGCCTCGGCCTTTTAGATGGAACCTCTAGCTAGCCGACTCACTATAGGGATAATCGCCCTGAGCAAAGACC | 0.264 ± 0.0998 log2FC
22 | CTCGAGGATATCAAGATCTGGCCTCGGCTTTTTACGTGGAACCTCTAGCTAGCCGACTCACTATAGGGATAATCGCCCTGAGCAAAGACC | 2.42 ± 0.0834 log2FC
23 | CTCGAGGATATCAAGATCTGGCCTCGGCGAGCTAAAAGGAACCTCTAGCTAGCCGACTCACTATAGGGATAATCGCCCTGAGCAAAGACC | -0.842 ± 0.11 log2FC
24 | CTCGAGGATATCAAGATCTGGCCTCGGCTTTTTACTAGGAACCTCTAGCTAGCCGACTCACTATAGGGATAATCGCCCTGAGCAAAGACC | 3.21 ± 0.0865 log2FC
25 | CTCGAGGATATCAAGATCTGGCCTCGGCCGCCCAGAGGGAACCTCTAGCTAGCCGACTCACTATAGGGATAATCGCCCTGAGCAAAGACC | -1.03 ± 0.139 log2FC
26 | CTCGAGGATATCAAGATCTGGCCTCGGCCGCCCATAAGGAACCTCTAGCTAGCCGACTCACTATAGGGATAATCGCCCTGAGCAAAGACC | -0.213 ± 0.101 log2FC

Source: paper doi:10.1101/2024.03.05.583629
